# Assay results: PubChem BioAssay (NCI)
# The panel holds about 83,000 compounds, 20% with a hit somewhere; the sample as a whole holds those more often.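 Treatment: one concentration, 48 hours, 96-well format. Scoring: percent growth, with anything below 10 considered active.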 Calls of active or inactive are those of the source.
# Tested on: KM12 colon
# Assay: NCI-60 one-dose screen, 48 h (100 = growth as untreated, 0 = no growth, -100 = all killed)
# Settings: 10 µM unless noted
row,SMILES,growth
1,CCNc1cc2c(cc1Br)-c1ccccc1C2=O,83.4% (inactive)
2,Cn1cc(-c2noc(-c3cn(C)c4ncccc34)n2)c2cc(Cl)ccc21,103% (inactive)
3,N#Cc1ccc(-c2ccc(COc3ccc(CC4SC(=O)NC4=O)cc3)cc2)cc1 (centres undefined),61.9% (inactive)
4,O=C(N[C@@H]1CCCc2ccccc21)[C@H](CCC(=O)N1CCN(C2CCCCC2)CC1)N1C(=O)[C@@H](N2C(=O)OC[C@@H]2c2ccccc2)[C@H]1/C=C/c1ccccc1,35.5% (inactive)
5,CCOC(=O)/C(C#N)=C(\C)CCc1ccccc1,113% (inactive)
6,COc1ccc(C(=O)CSc2nccc(Nc3ccc(C(=O)O)cc3)n2)cc1,101% (inactive)
7,O=C(NCCCCCCCNC(=O)OCc1ccc2c(Cl)cc(Cl)c(O)c2n1)OCc1ccc2c(Cl)cc(Cl)c(O)c2n1,-82.4% (active)
8,CCN(CCO)CCC(=O)c1ccc([N+](=O)[O-])cc1,102% (inactive)
9,CCOC(=O)COc1c(C)cc(SSc2cc(C)c(OCC(=O)OCC)c(C)c2)cc1C,72.4% (inactive)
10,CC(C)C1=NOC(=O)C1=Cc1cn(-c2ccco2)nc1-c1ccccc1,85.2% (inactive)
11,CCOC(=O)Nc1ccc2c(c1)/C(=N\NC(=S)NC)c1ccccc1-2,71% (inactive)
12,COc1ccc(/C=C(/C(=O)c2ccc(Cl)cc2)C(=O)C(F)(F)F)cc1,91.6% (inactive)
13,O=[N+]([O-])c1cccc(N=NNc2cccc([N+](=O)[O-])c2)c1,95.2% (inactive)
14,COc1ccc2c(c1)c(-c1noc(-c3cn(C)c4ncc(F)cc34)n1)cn2C,87.8% (inactive)
